# Screening results (PubChem)
# ADAM17 inh: inhibits human ADAM17; hit rate 0.83% among 370,000; recombinant ADAM17, EDANS/DABCYL FRET peptide cleavage; inhibition, % at 6.95 µM; P78536; AID 720648;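 active = inhibition above the mean of compounds lying between control limits plus 3 SD, set per campaign, cut at about 8.5% in these data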
# Target sequence (P78536 215-824 limits assumed): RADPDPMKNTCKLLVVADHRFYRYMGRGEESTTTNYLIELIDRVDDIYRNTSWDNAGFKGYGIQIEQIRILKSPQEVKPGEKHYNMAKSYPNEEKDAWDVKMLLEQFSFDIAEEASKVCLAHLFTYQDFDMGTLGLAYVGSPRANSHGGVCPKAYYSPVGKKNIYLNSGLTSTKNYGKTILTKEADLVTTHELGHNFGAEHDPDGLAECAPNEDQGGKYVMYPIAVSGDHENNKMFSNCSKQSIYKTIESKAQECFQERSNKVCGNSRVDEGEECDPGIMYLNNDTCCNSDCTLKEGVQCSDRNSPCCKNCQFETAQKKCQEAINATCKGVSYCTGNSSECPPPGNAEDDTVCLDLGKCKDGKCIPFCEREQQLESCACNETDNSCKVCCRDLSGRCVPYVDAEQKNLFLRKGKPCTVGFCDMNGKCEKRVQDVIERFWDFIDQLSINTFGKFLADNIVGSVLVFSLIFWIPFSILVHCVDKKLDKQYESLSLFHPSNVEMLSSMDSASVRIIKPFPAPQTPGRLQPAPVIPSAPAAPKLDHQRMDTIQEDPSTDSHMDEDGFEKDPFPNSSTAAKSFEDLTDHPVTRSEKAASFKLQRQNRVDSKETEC
# PLCg1 inh: blocks human PLC-gamma1 enzyme activity; P19174; purified PLC-gamma1, fluorogenic substrate, fluorescence; inhibition, % at 12.2 µM; hit rate 0.84% among 370,000; AID 720700; in the data active = inhibition above about 9.5%
# Rce1 inh: inhibitors of yeast Ras-converting enzyme; Q03530; yeast membranes, quenched prenylated peptide cleavage fluorescence; AID 2563; hit rate 0.27% among 290,000; calls only;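 active = fall in fluorescence gain of 50% or more versus controls, with final raw signal at or below 3038400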
# PLCb3 inh: PLC-beta3 (human) inhibition, primary screen. Q01970. Purified PLC-beta3, fluorogenic substrate, fluorescence. inhibition, % at 12.2 µM. hit rate 0.18% among 370,000. AID 720704; in the data active = inhibition above about 11%
# ADAM10 inh: inhibitors of human ADAM10. AID 720582. inhibition, % at 7 µM. hit rate 0.62% among 370,000. recombinant ADAM10, EDANS/DABCYL FRET peptide cleavage, 3 h;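 active = inhibition above a per-campaign cutoff equal to the mean of compounds falling between control-based bounds plus 3 SD, cut at about 20% in these data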
# ADAM10 confirm: human ADAM10 inhibition, confirmation | shares compounds with ADAM10 inh | ADAM10 QFRET peptide cleavage, EDANS fluorescence | inhibition, % at 6.95 µM | hit rate 1% among 2,100;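 active = inhibition above about 20% chosen separately for each screening run, limit read from the data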
# ADAM17 counter: inhibits human ADAM17 in ADAM10 exosite counter-screen. shares compounds with ADAM10 inh. ADAM17 QFRET peptide cleavage, EDANS fluorescence. inhibition, % at 6.95 µM. hit rate 0.5% among 2,100. AID 743214;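 active = mean triplicate inhibition above the solvent-only control wells' mean plus 3 SD, cut at about 12% in these data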
# Hits are given with their value; n = inactive; x = no result shown; + = active, no number. In the library only some 2.1% were active in any assay of this set; here they are far more common.
SMILES,ADAM17 inh,PLCg1 inh,Rce1 inh,PLCb3 inh,ADAM10 inh,ADAM10 confirm,ADAM17 counter
Cc1cc(N2CCCC2)ccc1/C=C1\NC(=S)N(C)C1=O,n,n,x,n,24.6,n,n
CC(C)Oc1ccc(CC(=O)NNC(=S)Nc2ccccc2)cc1,n,n,n,n,27,n,n
Oc1ccc(Cl)c(CN2CCN(c3ncc(Cc4ccccc4)cn3)CC2)c1,14,n,x,n,25,n,n
O=C(Nc1nncs1)c1cc(S(=O)(=O)N2CCCCC2)ccc1Cl,n,n,n,n,n,x,x
Nc1[nH]c(C(=O)c2ccccc2)c(-c2ccc(Br)cc2)c1C(=O)NC1CCCCC1,n,n,x,n,n,x,x
S=c1[nH]nc(CSc2nc3ccccc3s2)o1,n,n,n,n,25,n,n
CCN(CC)C1=C(Cl)C(=O)C(Cl)C12OCCO2 (configuration not stated),n,n,n,n,n,x,x
COc1cc2c(cc1NC(=O)Nc1ccc(C)cc1)oc1ccccc12,n,n,n,n,n,x,x
C/C=C/COC(=O)c1[nH]c2c(c1C)C(=O)CC(c1ccc(N(C)C)cc1)C2 (configuration not stated),n,n,n,n,64.9,n,n
COc1cc(C2c3c(-c4cc(Cl)c(C)cc4O)n[nH]c3C(=O)N2Cc2cccnc2)ccc1O (configuration not stated),n,n,n,n,21.4,n,n
O=C(c1ccccc1)N1CCC2CCN(CCc3ccccc3)CC21 (configuration not stated),n,n,x,n,n,x,x
COc1ccc(-c2nc(CC(=O)O)cs2)cc1OC,n,n,+,n,n,x,x
COC(=O)C[C@@H]1CC[C@@H]2[C@@H](COc3ccc(NS(=O)(=O)c4ccc(F)cc4)cc3C(=O)N2C)O1,n,n,x,n,n,x,x
COc1cc(C(=O)NNC(=S)NC(=O)c2ccc3c(c2)OCO3)cc(OC)c1OC,n,n,n,n,21.9,n,n
CC(C)COc1ccc(CNC(=S)Nc2ccccc2)cc1Cl,n,n,n,n,21.2,n,n
CC(=O)Nc1ccc(-c2ccnc3c2CC(C)(C(=O)Nc2ccc(Cl)c(C(F)(F)F)c2)O3)cc1 (configuration not stated),n,n,x,n,20.1,n,n
CN1CCN(S(=O)(=O)c2ccc(NC(=O)Cc3ccc([N+](=O)[O-])cc3)cc2)CC1,n,n,n,n,n,x,x
NC(=O)[C@@H]1CC2(CC(c3cccc(NC(=O)CC(c4ccccc4)c4ccccc4)c3)=NO2)CN1C(=O)COc1ccc(Cl)cc1 (some centres not stated),n,n,n,n,23,n,n
CC(C)C[C@H]1COc2cccc(N3CCC[C@H]3CO)c2S(=O)(=O)N1,n,n,x,n,n,x,x
CC(C)CC(COCc1ccc(C(F)(F)F)cc1)N1CCN(C(=O)c2ccc(C(F)(F)F)cc2)CCC1=O (configuration not stated),n,n,n,n,27,n,n
COCCN(CC(=O)Nc1cccc(C)c1C)C(=O)c1oc2c(Cl)cccc2c1C,n,n,x,n,n,x,x
COc1ccc(-c2nc3ncccc3o2)cc1NC(=O)c1cccs1,n,n,n,n,n,x,x
Cc1cc(C)n(CC(O)Cn2c3ccc(Br)cc3c3cc(Br)ccc32)c(=O)n1 (configuration not stated),n,n,n,n,20,n,n
Cc1sc2ncnc(N3CCC(C(=O)NNC(=O)COc4ccc(Cl)cc4)CC3)c2c1C,n,n,x,n,21,n,n
COc1ccc(CN(C)CC(=O)NC(=O)NC2CCCCC2)cc1,n,n,x,n,21,n,n
SMILES,ADAM17 inh,PLCg1 inh,Rce1 inh,PLCb3 inh,ADAM10 inh,ADAM10 confirm,ADAM17 counter
Cc1ccccc1Oc1cc(NC(=O)CCCn2nc(C)c([N+](=O)[O-])c2C)cc([N+](=O)[O-])c1,n,n,n,n,n,x,x
O=C(NCC1CC1)c1cc(-c2ccccc2)nn1CC1CC(c2cccc([N+](=O)[O-])c2)=NO1 (configuration not stated),n,n,+,n,n,x,x
Cc1ccc(OCC(=O)N/N=C/c2cn(Cc3ccccc3)c3ccccc23)cc1,n,n,n,n,23,n,n
CCn1c(CC(=O)Nc2ccccc2Cl)nnc1SCC(=O)NC1CCCC1,n,n,n,n,n,x,x
Oc1cc2c(cc1C(c1ccc(Cl)c(Cl)c1)N1CCCC1)OCO2 (configuration not stated),n,n,n,n,27.1,n,n
Cc1ncc(C[n+]2csc(CCOC(=O)C34CC5CC(CC(C5)C3)C4)c2C)c(N)n1,n,n,n,n,n,x,x
COc1ccccc1/C=C1\SC(=S)N(CCC(=O)Nc2cccc(O)c2)C1=O,n,n,n,n,23,n,n
CCC(NC(=O)c1ccccc1NC(=O)c1ccccc1)C(=O)NNC(=O)c1cccnc1 (configuration not stated),n,n,n,n,n,x,x
Nc1o[nH]c(=O)c1C1CCCCC1,n,n,x,n,n,x,x
CC(=O)Oc1cccc(Nc2ncnc3ccccc23)c1,n,n,n,n,82.9,n,n
COc1ccc(Cc2c(-c3ccc(F)cc3)nc3cc(C)c(Br)c(C)n23)c(C)c1,n,n,x,n,n,x,x
O=[N+]([O-])c1ccc(-c2nc(-c3cccs3)c(-c3cccs3)[nH]2)cc1,15,n,n,n,24,26,12
CCNC(=O)C1(C)CCN(C(=O)c2ccccc2C(F)(F)F)C1 (configuration not stated),n,n,x,n,n,x,x
Fc1ccc(-c2nnn(Cc3ccc(F)cc3Cl)n2)cc1,n,n,n,n,n,x,x
CCOC(=O)c1c(C)nc2c(c1-c1ccc(OC)cc1)C(=O)CC(C)(C)C2,n,n,n,n,n,x,x
CCOc1ccc(NC(=S)N(Cc2ccc(Cl)cc2)Cc2ccco2)cc1,n,n,n,n,24.2,n,n
Cn1c(=O)c2c(n(C)c1=O)n(C)c(=O)n2C,n,n,x,n,n,x,x
COc1cccc(-c2ccc(-c3noc(-c4cccs4)n3)c(OC)n2)c1,n,n,n,n,n,x,x
O=C(CNC(=O)c1cccc(F)c1)N/N=C/c1cc(Br)ccc1OCc1ccccc1,n,n,x,n,n,x,x
Cc1ccc(C(=O)N2CCCCC2)cc1S(=O)(=O)N1CCOCC1,n,n,n,n,n,x,x
O=C(C1CCN(S(=O)(=O)c2cnc[nH]2)CC1)N1CCN(c2ccc([N+](=O)[O-])cc2)CC1,n,n,n,n,45,n,n
CCCC1=Nc2cc(C(=O)NCCCOC(C)C)ccc2Sc2ccccc21,n,n,n,n,21,n,n
